This passage reports growth results from PubChem BioAssay (NCI).

Structures are written as SMILES. The panel holds about 83,000 compounds, 20% with a hit somewhere; the sample as a whole holds those more often.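 The endpoint reported here, percent growth, reads 100 for growth as untreated, 0 for no net growth and -100 for all cells dead.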 Unmarked numbers belong to inactive results. The source made the active and inactive calls. How the source made its calls: active means growth percent below 10; inactive means the rest.

The assay deals with HL-60(TB) leukemia. Put plainly: NCI-60 one-dose screen, 48 h (100 = growth as untreated, 0 = no growth, -100 = all killed). The conditions noted are these: 10 µM unless noted.
Turning to `CN(C)c1cc(NN=C(c2ccc(O)cc2)c2ccc(O)cc2)c([N+](=O)[O-])cc1[N+](=O)[O-]`, the growth was 127%.

In the case of `Cc1ccc(S(=O)(=O)NCCNc2nccc(-c3c(-c4cccc(N)c4)nc4sccn34)n2)cc1`, the growth is 110%.

In the case of `COc1cc2c(c(OC)c1OC)C(=O)CC(c1cccc(C(=O)Nc3cccc(Br)c3)c1)O2` (stereo not given), the growth is 91.8%. Regarding `CCC(C)N(CCNc1cc(OC)cc2cccnc12)CCC(C)C` (stereo not given), the growth is 81%. As for `COc1cc(C2CC(c3ccc(C)cc3)=NN2C=O)ccc1Oc1ccnc2cc(Cl)ccc12` (stereo not given), the growth was 94.8%.

Turning to `COc1ccc(-c2cn3c(C(=O)Nc4ccccc4Cl)c(-c4ccccc4)c4c3n2CCCC4)cc1`, the growth was 83.4%. As to `Cc1cc(NS(=O)(=O)c2ccc(-c3cnc(C4CC4)o3)cc2)ccc1Cl`, the growth was 0.815% (active). With `Cn1cnc([N+](=O)[O-])c1/C=C1\Oc2ccc(Cl)cc2C1=O`, the growth is 60%. Consider `Cn1cnc2nc[nH]c2c1=S`, for which the growth was 108%. In the case of `COc1cccc2c1C(=O)c1c(O)c3c(c(O)c1C2=O)C[C@@](O)(C(=O)CO)C[C@@H]3OC1C[C@H](N)[C@H](O)[C@H](C)O1` (stereo not given in full), the growth is -26.7% (active). `O=C(c1cccc(N2CCOCC2)n1)c1c[nH]c2ccccc12`: the growth was 98.9%. Take `Cc1nc(N=C(N)N)nc2ccc3ccccc3c12`: the growth is 22.6%. With `O=C(Nc1cccc(F)c1)Nc1cccc(Cl)c1`, the growth is -10.6% (active). Consider `COc1ccc(-c2cc(-c3cccnc3)nc3sc4c(=O)n(-c5ccc(C)cc5)cnc4c23)cc1OC`, for which the growth is 107%. With `O=C1COc2ccccc2C(=O)N1CCCCN1CCCCC1`, the growth was 75.3%. Consider `C#CC(=O)/C=C/CCCCCCC#CC(=O)CCC(=O)C#CCCCCCC/C=C/C(=O)C#C`, for which the growth was -70.1% (active). With `CC#Cc1nc(Nc2cc(C)[nH]n2)c2ccccc2n1`, the growth was 4.13% [100 µM] (active). Regarding `COc1cc2oc(-c3cccc(C(=O)Nc4ccc(Br)cc4)c3)cc(=O)c2c(OC)c1OC`, the growth was 38.6%.

With `O=C(OCC1OC(n2cc(C(F)(F)F)c(=O)[nH]c2=O)CC1OC(=O)c1ccc([N+](=O)[O-])cc1)c1ccc([N+](=O)[O-])cc1` (stereo not given), the growth was 62.7%. Consider `C=CC1=NC(C)(C)CC(C)O1` (stereo not given), for which the growth was 96.7%.

As to `COc1ccc2[nH]c(C(=O)OCc3ccc4c(Cl)cc(Cl)c(O)c4n3)cc2c1`, the growth is -30.4% (active). For the compound `N#C/C(=C\c1ccc(-c2ccc(Cl)c(Cl)c2)o1)c1nc(-c2ccco2)cs1`, the growth is 103%. `OC(c1cc(-c2ccccc2)nc2ccc(Cl)cc12)C1CCCCN1` (stereo not given): the growth was 49.7%.

For the compound `CCCCc1ccc(C(N)=O)nc1`, the growth is 88.2%. For the compound `O=C(N(c1ccccc1)c1ccccc1)n1cc(I)c2nc(Cl)nc(Cl)c21`, the growth is 22.9%. In the case of `CCCCN(CCCC)CC(CN(CC)CC)OC(=O)Nc1ccccc1` (stereo not given), the growth is 84.1%. For `Cc1ccccc1C(=O)c1ccccc1C(=O)O`, the growth was 106%. Consider `CCOc1cccc(NC2=C(Br)C(=O)C(C)=C(C)C2=O)c1`, for which the growth was -12.5% (active). For `COc1ccc(C/C(C)=C(\c2ccc(Cl)cc2)c2ccc(OCCN3CCCCC3)cc2)cc1`, the growth is 91.8%. In the case of `CCN1CCN(CCNc2nccc(-c3c(-c4cccc(OC)c4)nc4occn34)n2)S1(=O)=O`, the growth was 119%. `Cc1nc2scc(-c3ccc(Cl)cc3)n2c(=O)c1CCN1CCOCC1`: the growth was 99.6%.

`CCOC(=O)CC(C)=N`: the growth was 93.9%.

Regarding `CN(C)CC1=NC2SC=C(c3ccccc3)C2C(=O)N1CC#N` (stereo not given), the growth is 86.1%. With `O=C(c1ccccc1)N(C(=O)c1ccccc1)N1CCCC1`, the growth is 120%. `CC(=O)O[C@H]1CC[C@@]2(C)[C@@H](CC[C@@H]3[C@@H]2CC(=O)[C@@]2(C)[C@H]3C[C@@H](C3CCCC3=O)[C@@H]2C(C)=O)C1` (stereo not given in full): the growth was 51.8%. On to `OC(CCCCCCCCC(O)CN1CCc2ccccc2C1)CN1CCc2ccccc2C1` (stereo not given), for which the growth was 95.1%.

Turning to `COc1ccc2c(c1)C(=O)/C(=C/c1cccc(OCC(=O)c3ccccc3)c1)CC2`, the growth is 46.5%.

Take `NC(=N\N=C\c1ccccc1O)/C(N)=N/N=C/c1ccccc1O`: the growth is 69.5%.

Turning to `COc1ccc(-c2nc(/C=N/Nc3cc(C)nc4ccc(Br)cc34)c(C)o2)cc1`, the growth was -51.5% (active).

Turning to `Cc1[nH]c(C(=O)Nc2ccc(C(N)=O)cc2OC(C)C)c(Cl)c1Cl`, the growth was 97.1%.
